# PLK1 PBD block: blocks phosphopeptide binding to human PLK1 polo-box domain. Potency, µM, for inactives: max response, negative = inhibition, most hits filed as inhibitors. 360,000 tested, 2.8% active. Plk1 PBD binding of FITC phosphopeptide, fluorescence polarization. P53350; further: series mostly up to about 57 µM; on the % scale 0 is the no-effect control and ±100 the full control effect; nearly all actives have a fitted effect of over 65% in size
# VDR inh: blocks the human vitamin D receptor; VDR-SRC2-3 peptide fluorescence polarization, 2 h; Potency, µM, for the others: max response, negative = inhibition, hits mostly inhibitors; 400,000 tested, 0.93% active; AID 504847; further: on the % scale 0 is the no-effect control and ±100 the full control effect
# Target sequence (P11473 whole entry, looked up): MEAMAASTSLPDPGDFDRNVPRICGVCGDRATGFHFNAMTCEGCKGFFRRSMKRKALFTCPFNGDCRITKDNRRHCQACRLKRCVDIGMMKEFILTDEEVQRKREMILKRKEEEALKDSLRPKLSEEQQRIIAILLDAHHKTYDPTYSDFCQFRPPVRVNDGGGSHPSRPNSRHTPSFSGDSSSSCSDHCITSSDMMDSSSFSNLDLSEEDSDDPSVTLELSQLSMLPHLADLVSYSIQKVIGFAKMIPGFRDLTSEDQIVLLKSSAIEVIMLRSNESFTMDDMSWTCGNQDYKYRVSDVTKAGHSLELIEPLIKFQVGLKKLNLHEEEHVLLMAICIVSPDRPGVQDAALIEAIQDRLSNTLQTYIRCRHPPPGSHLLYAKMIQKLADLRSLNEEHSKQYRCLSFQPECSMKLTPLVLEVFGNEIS
#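 Two reagent solutions held at 4 deg C in the dark were dispensed, compounds pinned at 23 nl, and the mixture incubated 2 h at room temperature. Read-out: fluorescence polarization of VDR–SRC2-3 peptide binding.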
# Tb PFK inh: blocks T. brucei phosphofructokinase; T. brucei PFK, ADP-Glo luminescence; Potency, µM (doses to about 57.5 µM), for inactives: at the top dose activity, negative = inhibition, actives largely listed as inhibitors; 330,000 tested, 0.17% active;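 further: 0% = uninhibited 1x PFK enzyme wells and -100% = no-enzyme wells; nearly all actives have a fitted effect of over 60% in size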
#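 In TEA buffer at pH 8.0 with 5 mM MgCl2, enzyme (1.25 nM) converted F6P (0.5 mM) and ATP (0.1 mM) for 45 min at room temperature. ADP product was read by luciferase luminescence.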
# TDP1 inh: inhibitors of human tyrosyl-DNA phosphodiesterase TDP1; Q9NUW8; recombinant TDP1, AlphaScreen DNA substrate cleavage; Potency, µM (titrated, usually from 130 µM), inactives show at the top dose activity change, negative = inhibition, hits mostly inhibitors; 350,000 tested, 0.28% active; AID 485290; further: on the % scale 0 is the no-effect control and ±100 the full control effect; nearly all actives have a fitted effect of over 40% in size
#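 AlphaScreen read-out: signal falls as enzyme removes the 3' tyrosine-FITC from a 5'-biotinylated DNA oligo (15 nM, 5 min, RT). Enzyme was E. coli-made recombinant Tdp1 at 1 nM, exposed to compound for 15 min beforehand; beads 10 ug/ml, 10 min.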
# Pin1 inhibitor: inhibitors of human Pin1. Q13526. Pin1 FP peptide displacement, HiFluor488, 10 min. Potency, µM (highest dose often 115 µM), inactives show at the top dose activity, negative = inhibition, hits mostly inhibitors. 390,000 tested, 0.009% active. AID 504891; active means well fitted inhibition curve with a large enough effect in the polarisation, with a control signal flat, not every such curve was filed as active; inconclusive means small, poorly fitted or top-dose-only effect, or effect the other way, or a change in a side signal; inactive means no such curve, though single readings can be large or run the other way; the % refers to the polarisation; further: on the % scale 0 is the no-effect control and ±100 the full control effect
# Target sequence (Q13526 whole entry, looked up): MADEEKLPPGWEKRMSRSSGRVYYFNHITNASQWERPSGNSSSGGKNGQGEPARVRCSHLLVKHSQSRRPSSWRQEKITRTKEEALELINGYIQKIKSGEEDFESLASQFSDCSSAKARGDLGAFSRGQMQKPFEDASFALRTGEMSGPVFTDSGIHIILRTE
# S-ASM inh: inhibitors of human secretory acid sphingomyelinase; P17405; placental ASM, HMU-PC fluorogenic substrate, 60 min; Potency, µM (titrated, usually from 57.5 µM), without a hit: at the top dose activity change, negative = inhibition, hits mostly inhibitors; 340,000 tested, 0.006% active
#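 HMU-PC0 cleavage (9 uM final) by human placental ASM, 60 min at 37 °C following 10 min compound exposure at RT; stopped at pH 10, fluorescence Ex 386/Em 447 nm.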
# * = called active by the depositor; u = inconclusive; x = not tested or not shown. Shown are actives, neighbours in structure and some others; about 3.1% of the full set was active somewhere. Unless noted, the call rests on the fitted dose curve; in most records, active means well fitted curve in the direction sought with a large enough effect; inconclusive means small, poorly fitted or top-dose-only effect, or another doubt; inactive means no such curve, though single readings can be large; an effect the other way counts as inactive or inconclusive. Potency means the concentration at half of the fitted maximal effect.
SMILES,PLK1 PBD block,VDR inh,Tb PFK inh,TDP1 inh,Pin1 inhibitor,S-ASM inh
S=C(c1nc2ccccc2[nH]1)N1CCOCC1,23.8µM*,u,-15.6%,-1.1%,-2.1%,2.3%
C#CCOc1ccc(/C=C2/C(=O)N(c3ccc(S(N)(=O)=O)cc3)N=C2C)cc1OC,1.19µM*,x,x,x,x,x
CCOC(=O)C1CCN(C(=S)Nc2ccc(S(N)(=O)=O)cc2)CC1,21.2µM*,-22.9%,-0.7%,0.0%,5.2%,5.4%
CCN(CC)c1ccc2nc3c4ccccc4c(=O)cc-3oc2c1,4.2%,u,-1.2%,x,u,-0.4%
CCOC(=O)c1c(NC(=O)C2CCCO2)sc(C(N)=O)c1C (stereo not drawn),-19.1%,-5.9%,-0.3%,-2.8%,5.9%,3.3%
CCCCOc1ccc(C2=NC(c3ccncc3)=Nc3ccc(OCC)cc3N2)cc1,x,17.4%,x,9.3%,0.9%,x
CSc1cc2c(s1)c1cnn(Cc3ccccc3F)c(=O)c1n2C,x,x,x,0.5%,2.8%,x
Cc1cccc(C(=O)Nc2ccc(C(=O)N/N=C/c3ccco3)cc2)c1,21.2µM*,-24.7%,x,x,-5.3%,-4.5%
CN(Cc1ccco1)c1ccnc(-c2ccoc2)n1,x,44.7µM*,x,3.55µM*,x,x
Cc1ccc(NC(=O)NC2=NN(c3ccccc3)C(=O)/C2=C2/CCCN2C)cc1,1.3%,-6.9%,8.4%,0.0%,3.1%,-2.5%
COc1c(O)cc(O)cc1O,x,4.6%,x,20µM*,x,x
CCCC(=O)Oc1c(Sc2ccc(C)cc2)c(C)nn1-c1ccccc1,x,17.8µM*,x,11.8%,-8.6%,x
CCC[C@@H]1NC(=O)[C@@H](NC(C)=O)CSSC[C@@H](C(N)=O)NC(=O)CNC(=O)[C@H](Cc2c[nH]c3ccccc23)NC(=O)[C@H](CCCN=C(N)N)NC(=O)[C@H](Cc2ccc3ccccc3c2)NC(=O)[C@H](Cc2cnc[nH]2)NC(=O)[C@H](CCCN=C(N)N)NC1=O,x,-0.6%,x,16.7%,x,x
COc1cc(/C=N/NC(=O)c2cccc([N+](=O)[O-])c2)ccc1OCc1ccccc1,-3.2%,5.6%,-2.4%,-5.1%,-1.0%,0.0%
CC1(c2ccccc2)CC(C)(C)N2C(=O)/C(=C3\SC(=S)NC3=O)c3cccc1c32 (stereo not drawn),23.8µM*,-1.0%,18.5%,4.1%,-1.2%,-8.9%
NCCCC[C@H](NC(=O)[C@H](CCCN=C(N)N)NC(=O)[C@H](CO)NC(=O)[C@H](CCCN=C(N)N)NC(=O)[C@@H](N)Cc1ccc(O)cc1)C(=O)N[C@@H](Cc1ccc(O)cc1)C(=O)N[C@@H](CO)C(=O)N[C@@H](CO)C(=O)N[C@@H](Cc1c[nH]c2ccccc12)C(=O)N[C@@H](Cc1ccc(O)cc1)C(=O)O,x,2.5%,x,11.5%,x,x
CCCNc1nc2ccccc2c(=O)[nH]1,-9.5%,3.8%,-0.7%,2.5%,-1.4%,6.4%
C=CCn1c(SCC(=O)Nc2cccc(C)c2)nnc1-c1cnccn1,-7.4%,8.1%,-7.1%,0.0%,-13.3%,-2.8%
CCN(c1ccccc1)c1nnc(NC(=O)Nc2ccc(C)cc2)s1,x,10.5%,x,11.4%,u,x
Oc1ccccc1C(=S)N1CCN(c2cccc(Cl)c2)CC1,11.9µM*,89.1µM*,-19.4%,2.5%,-8.9%,-5.7%
O=C(OCC(=O)N1CCCC1)c1ccc(Cl)c([N+](=O)[O-])c1,-7.9%,-0.5%,2.9%,x,2.4%,0.2%
CC(=O)N1C(=O)c2cccc3cccc(c23)C(=O)N1C(C)=O,-13.3%,-2.8%,-3.3%,9.1%,19.9%,1.0%
Cc1ccc(C(=O)Nc2cccnc2)cc1S(=O)(=O)N1CCCCC1,16.8µM*,u,6.5%,1.2%,-2.1%,-3.9%
CC1CCc2c(sc(NC(=O)Cn3nc(C(F)(F)F)c4c3CCCCC4)c2C#N)C1 (stereo not drawn),26.7µM*,-21.2%,2.9%,0.0%,1.4%,-0.6%
O=C(c1ccccc1)N1N=C(c2ccc(F)cc2)CC1(O)C(F)(F)F (stereo not drawn),-22.8%,-5.8%,6.6%,x,0.5%,-2.0%
SMILES,PLK1 PBD block,VDR inh,Tb PFK inh,TDP1 inh,Pin1 inhibitor,S-ASM inh
[O-]c1n[n+](-c2ccc(Cl)cc2)cc2ccccc12,3.36µM*,u,-1.6%,2.7%,-10.6%,-4.3%
Cc1ccc(/C=N/N=C/c2ccc(C)cc2)cc1,21.2µM*,-14.5%,0.8%,2.8%,3.2%,3.6%
COc1ccc(NC(=S)NNc2ccc(C(=O)O)cc2)cc1,u,31.6µM*,6.6%,x,2.9%,2.8%
Cc1ccc(Sc2c(C)nn(-c3ccccc3)c2OC(=O)C(C)(C)C)cc1,x,u,x,11.8%,-2.6%,x
Cc1cc(C)cc(N(C(=O)CNC(=O)c2ccco2)C(C(=O)NC2CCCC2)c2ccncc2)c1 (stereo not drawn),29.9µM*,u,-0.7%,9.1%,-0.8%,2.0%
Cc1csc(NC(=O)CN2C(=O)c3ccccc3S2(=O)=O)n1,-9.3%,1.6%,-2.0%,2.4%,2.3%,-0.7%
CC(/C=C/C(=O)NO)=C\[C@@H](C)C(=O)c1ccc(N(C)C)cc1,x,u,x,9.8%,x,x
COc1ccc(CNC(=O)C2CCN(C(=O)[C@@H]3Cc4ccccc4CN3)CC2)cc1,5.97µM*,u,-5.2%,1.7%,8.5%,4.0%
NS(=O)(=O)c1ccc(NC(=S)NCc2ccco2)cc1,26.7µM*,u,u,2.4%,-10.4%,4.1%
Cc1ccc(S(=O)(=O)N2CCCCC2)cc1C(=O)Nc1cccnc1,-12.0%,-9.4%,-1.7%,20µM*,-0.7%,-2.8%
CC(=O)c1cccc(S(=O)(=O)NC2CCSc3ccccc32)c1 (stereo not drawn),26.7µM*,-9.9%,-1.1%,12.0%,-0.3%,-17.3%
COc1cccc(O)c1O,x,50.1µM*,x,-6.3%,x,x
CCCn1c(SCC(=O)c2ccc(CC)cc2)n[nH]c1=O,8.44µM*,-25.5%,-1.8%,4.8%,-1.9%,1.1%
Cc1[nH]n(-c2ccccc2)c(=O)c1C(c1ccc(C(=O)O)cc1)c1c(C)[nH]n(-c2ccccc2)c1=O,8.44µM*,-10.6%,19.5%,0.0%,u,-6.4%
COc1ccc(C(=O)O/N=C(\N)c2ccccn2)cc1,-14.1%,3.3%,15.1µM*,x,-1.8%,-1.9%
O=C1CCCN1CCCNc1ccc2nnc(CCC(=O)N3CCN(c4ccc(F)cc4)CC3)n2n1,26.7µM*,-20.9%,-0.1%,9.1%,-3.2%,-1.3%
COC(=O)CCC(=O)OC1(C)C(=O)C2=COC(c3ccc(OC)cc3)=CC2=C(Br)C1=O (stereo not drawn),11.9µM*,u,-2.1%,-6.2%,u,-1.8%
COc1ccc(N2Cc3cccc(C(=O)O)c3C2=O)cc1,u,8.2%,u,8.91µM*,-18.0%,-3.7%
Cc1ccc(Nc2nc3nonc3nc2Nc2cccc(C(F)(F)F)c2)cc1Cl,x,-7.9%,x,7.0%,-1.9%,x
S=C(Cc1ccccc1)NCCc1ccccc1,-26.7%,-8.0%,-0.2%,-8.8%,-1.6%,2.6%
